molecular target: AgAbp1; test: SPOT peptide array binding signal intensity (averaged, normalized) (arbitrary units (background-subtracted, floor 0; scale differs between SH3 domains)); higher = stronger binding of the SH3 domain to the peptide
Method in brief: (§1)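 GST-fused SH3 domains, from four yeast species, were produced in E. coli BL21(DE3) and captured on glutathione Sepharose. Membranes of cellulose carrying synthetic 15-mer peptides, in which cysteines had been replaced by serines, were exposed to each domain at 10 μg/ml overnight at 4°C in TBS-based blocking buffer. After anti-GST antibody, an HRP anti-mouse secondary and luminol, spots were imaged and quantified using Genespotter. Binding signal is normalized and background-subtracted spot intensity, averaged over replicates, in arbitrary units that differ between domains.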

Binder | SPOT peptide array binding signal intensity
LKHGWKPLRPIKLIS | 1400

molecular target: AgBbc1; test: as above
Method in brief: as §1

Binder | SPOT peptide array binding signal intensity
LKHGWKPLRPIKLIS | 72.8

molecular target: AgBem1-D1; test: as above
Method in brief: as §1

Binder | SPOT peptide array binding signal intensity
LKHGWKPLRPIKLIS | 12

molecular target: AgBzz1-D1; test: as above
Method in brief: as §1

Binder | SPOT peptide array binding signal intensity
LKHGWKPLRPIKLIS | 31

molecular target: AgBzz1-D2; test: as above
Method in brief: as §1

Binder | SPOT peptide array binding signal intensity
LKHGWKPLRPIKLIS | ≤ 0

molecular target: AgCyk3; test: as above
Method in brief: as §1

Binder | SPOT peptide array binding signal intensity
LKHGWKPLRPIKLIS | ≤ 0

molecular target: AgFus1; test: as above
Method in brief: as §1

Binder | SPOT peptide array binding signal intensity
LKHGWKPLRPIKLIS | 141

molecular target: AgHof1; test: as above
Method in brief: as §1

Binder | SPOT peptide array binding signal intensity
LKHGWKPLRPIKLIS | 21.5

molecular target: AgHse1; test: as above
Method in brief: as §1

Binder | SPOT peptide array binding signal intensity
LKHGWKPLRPIKLIS | 252

molecular target: AgLsb1; test: as above
Method in brief: as §1

Binder | SPOT peptide array binding signal intensity
LKHGWKPLRPIKLIS | ≤ 0

molecular target: AgLsb4; test: as above
Method in brief: as §1

Binder | SPOT peptide array binding signal intensity
LKHGWKPLRPIKLIS | ≤ 0

molecular target: AgMyo5; test: as above
Method in brief: as §1

Binder | SPOT peptide array binding signal intensity
LKHGWKPLRPIKLIS | ≤ 0

molecular target: AgNbp2; test: as above
Method in brief: as §1

Binder | SPOT peptide array binding signal intensity
LKHGWKPLRPIKLIS | 41

molecular target: AgRvs167; test: as above
Method in brief: as §1

Binder | SPOT peptide array binding signal intensity
LKHGWKPLRPIKLIS | 5.33

molecular target: AgSho1; test: as above
Method in brief: as §1

Binder | SPOT peptide array binding signal intensity
LKHGWKPLRPIKLIS | 32

molecular target: AgSla1-D1-D2; test: as above
Method in brief: as §1

Binder | SPOT peptide array binding signal intensity
LKHGWKPLRPIKLIS | 206

molecular target: AgSla1-D3; test: as above
Method in brief: as §1

Binder | SPOT peptide array binding signal intensity
LKHGWKPLRPIKLIS | 3.5

molecular target: CaAbp1-D1; test: as above
Method in brief: as §1

Binder | SPOT peptide array binding signal intensity
LKHGWKPLRPIKLIS | 398

molecular target: CaAbp1-D2; test: as above
Method in brief: as §1

Binder | SPOT peptide array binding signal intensity
LKHGWKPLRPIKLIS | 1860

molecular target: CaBbc1; test: as above
Method in brief: as §1

Binder | SPOT peptide array binding signal intensity
LKHGWKPLRPIKLIS | 364

molecular target: CaBem1-D1; test: as above
Method in brief: as §1

Binder | SPOT peptide array binding signal intensity
LKHGWKPLRPIKLIS | 23

molecular target: CaBzz1-D1; test: as above
Method in brief: as §1

Binder | SPOT peptide array binding signal intensity
LKHGWKPLRPIKLIS | ≤ 0

molecular target: CaBzz1-D2; test: as above
Method in brief: as §1

Binder | SPOT peptide array binding signal intensity
LKHGWKPLRPIKLIS | 46.5

molecular target: CaCyk3; test: as above
Method in brief: as §1

Binder | SPOT peptide array binding signal intensity
LKHGWKPLRPIKLIS | 7

molecular target: CaFus1; test: as above
Method in brief: as §1

Binder | SPOT peptide array binding signal intensity
LKHGWKPLRPIKLIS | 850

molecular target: CaHof1; test: as above
Method in brief: as §1

Binder | SPOT peptide array binding signal intensity
LKHGWKPLRPIKLIS | ≤ 0

molecular target: CaHse1; test: as above
Method in brief: as §1

Binder | SPOT peptide array binding signal intensity
LKHGWKPLRPIKLIS | 193

molecular target: CaLsb1; test: as above
Method in brief: as §1

Binder | SPOT peptide array binding signal intensity
LKHGWKPLRPIKLIS | ≤ 0

molecular target: CaLsb4; test: as above
Method in brief: as §1

Binder | SPOT peptide array binding signal intensity
LKHGWKPLRPIKLIS | 176

molecular target: CaMyo5; test: as above
Method in brief: as §1

Binder | SPOT peptide array binding signal intensity
LKHGWKPLRPIKLIS | ≤ 0

molecular target: CaNbp2; test: as above
Method in brief: as §1

Binder | SPOT peptide array binding signal intensity
LKHGWKPLRPIKLIS | 252

molecular target: CaRvs167; test: as above
Method in brief: as §1

Binder | SPOT peptide array binding signal intensity
LKHGWKPLRPIKLIS | 14.8

molecular target: CaRvs167-3; test: as above
Method in brief: as §1

Binder | SPOT peptide array binding signal intensity
LKHGWKPLRPIKLIS | 24.8

molecular target: CaSho1; test: as above
Method in brief: as §1

Binder | SPOT peptide array binding signal intensity
LKHGWKPLRPIKLIS | 201

molecular target: CaSla1-D1-D2; test: as above
Method in brief: as §1

Binder | SPOT peptide array binding signal intensity
LKHGWKPLRPIKLIS | 27.5

molecular target: CaSla1-D3; test: as above
Method in brief: as §1

Binder | SPOT peptide array binding signal intensity
LKHGWKPLRPIKLIS | 10

molecular target: ScAbp1; test: as above
Method in brief: as §1

Binder | SPOT peptide array binding signal intensity
LKHGWKPLRPIKLIS | 296

molecular target: ScBbc1; test: as above
Method in brief: as §1

Binder | SPOT peptide array binding signal intensity
LKHGWKPLRPIKLIS | 9.75

molecular target: ScBem1-D1; test: as above
Method in brief: as §1

Binder | SPOT peptide array binding signal intensity
LKHGWKPLRPIKLIS | 9

molecular target: ScBzz1-D1; test: as above
Method in brief: as §1

Binder | SPOT peptide array binding signal intensity
LKHGWKPLRPIKLIS | 6.5

molecular target: ScBzz1-D2; test: as above
Method in brief: as §1

Binder | SPOT peptide array binding signal intensity
LKHGWKPLRPIKLIS | 20

molecular target: ScCyk3; test: as above
Method in brief: as §1

Binder | SPOT peptide array binding signal intensity
LKHGWKPLRPIKLIS | 10

molecular target: ScFus1; test: as above
Method in brief: as §1

Binder | SPOT peptide array binding signal intensity
LKHGWKPLRPIKLIS | 50

molecular target: ScHof1; test: as above
Method in brief: as §1

Binder | SPOT peptide array binding signal intensity
LKHGWKPLRPIKLIS | ≤ 0

molecular target: ScHse1; test: as above
Method in brief: as §1

Binder | SPOT peptide array binding signal intensity
LKHGWKPLRPIKLIS | 478

molecular target: ScLsb1; test: as above
Method in brief: as §1

Binder | SPOT peptide array binding signal intensity
LKHGWKPLRPIKLIS | 16.5

molecular target: ScLsb2; test: as above
Method in brief: as §1

Binder | SPOT peptide array binding signal intensity
LKHGWKPLRPIKLIS | ≤ 0

molecular target: ScLsb3; test: as above
Method in brief: as §1

Binder | SPOT peptide array binding signal intensity
LKHGWKPLRPIKLIS | 527

molecular target: ScLsb4; test: as above
Method in brief: as §1

Binder | SPOT peptide array binding signal intensity
LKHGWKPLRPIKLIS | 4

molecular target: ScMyo3; test: as above
Method in brief: as §1

Binder | SPOT peptide array binding signal intensity
LKHGWKPLRPIKLIS | ≤ 0

molecular target: ScMyo5; test: as above
Method in brief: as §1

Binder | SPOT peptide array binding signal intensity
LKHGWKPLRPIKLIS | ≤ 0

molecular target: ScNbp2; test: as above
Method in brief: as §1

Binder | SPOT peptide array binding signal intensity
LKHGWKPLRPIKLIS | 550

molecular target: ScPex13; test: as above
Method in brief: as §1

Binder | SPOT peptide array binding signal intensity
LKHGWKPLRPIKLIS | 37.5

molecular target: ScRvs167; test: as above
Method in brief: as §1

Binder | SPOT peptide array binding signal intensity
LKHGWKPLRPIKLIS | ≤ 0

molecular target: ScSho1; test: as above
Method in brief: as §1

Binder | SPOT peptide array binding signal intensity
LKHGWKPLRPIKLIS | 1040

molecular target: ScSla1-D1-D2; test: as above
Method in brief: as §1

Binder | SPOT peptide array binding signal intensity
LKHGWKPLRPIKLIS | 50

molecular target: ScSla1-D3; test: as above
Method in brief: as §1

Binder | SPOT peptide array binding signal intensity
LKHGWKPLRPIKLIS | 6.5

molecular target: SpAbp1-D1; test: as above
Method in brief: as §1

Binder | SPOT peptide array binding signal intensity
LKHGWKPLRPIKLIS | 166

molecular target: SpBbc1; test: as above
Method in brief: as §1

Binder | SPOT peptide array binding signal intensity
LKHGWKPLRPIKLIS | 0.75

molecular target: SpBzz1-D1; test: as above
Method in brief: as §1

Binder | SPOT peptide array binding signal intensity
LKHGWKPLRPIKLIS | 362

molecular target: SpBzz1-D2; test: as above
Method in brief: as §1

Binder | SPOT peptide array binding signal intensity
LKHGWKPLRPIKLIS | 0.5

molecular target: SpCyk3; test: as above
Method in brief: as §1

Binder | SPOT peptide array binding signal intensity
LKHGWKPLRPIKLIS | ≤ 0

molecular target: SpHof1; test: as above
Method in brief: as §1

Binder | SPOT peptide array binding signal intensity
LKHGWKPLRPIKLIS | 93

molecular target: SpHof1-2; test: as above
Method in brief: as §1

Binder | SPOT peptide array binding signal intensity
LKHGWKPLRPIKLIS | 18.8

molecular target: SpHof1-3; test: as above
Method in brief: as §1

Binder | SPOT peptide array binding signal intensity
LKHGWKPLRPIKLIS | 445

molecular target: SpHse1; test: as above
Method in brief: as §1

Binder | SPOT peptide array binding signal intensity
LKHGWKPLRPIKLIS | 294

molecular target: SpLsb1; test: as above
Method in brief: as §1

Binder | SPOT peptide array binding signal intensity
LKHGWKPLRPIKLIS | ≤ 0

molecular target: SpLsb4; test: as above
Method in brief: as §1

Binder | SPOT peptide array binding signal intensity
LKHGWKPLRPIKLIS | 161

molecular target: SpMyo1; test: as above
Method in brief: as §1

Binder | SPOT peptide array binding signal intensity
LKHGWKPLRPIKLIS | ≤ 0

molecular target: SpNbp2; test: as above
Method in brief: as §1

Binder | SPOT peptide array binding signal intensity
LKHGWKPLRPIKLIS | 246

molecular target: SpPex13; test: as above
Method in brief: as §1

Binder | SPOT peptide array binding signal intensity
LKHGWKPLRPIKLIS | 8

molecular target: SpRvs167; test: as above
Method in brief: as §1

Binder | SPOT peptide array binding signal intensity
LKHGWKPLRPIKLIS | 7.5

molecular target: SpSla1-D1-D2; test: as above
Method in brief: as §1

Binder | SPOT peptide array binding signal intensity
LKHGWKPLRPIKLIS | ≤ 0

molecular target: SpSla1-D3; test: as above
Method in brief: as §1

Binder | SPOT peptide array binding signal intensity
LKHGWKPLRPIKLIS | ≤ 0

Reference: the supplement of paper PMC4466140
